# Article PMC4336329 (PLoS ONE, 2015)
# About 14,000 (4.5%) of roughly 310,000 compounds showed an effect of 50% or more. The effect is printed as a negative number. What follows is part of a selection rich in strong results, with near analogues and random picks from the rest.
# Target: human ether-à-go-go-related gene (hERG) potassium channel (human, UniProt Q12809)
# Test: primary screen, population patch clamp on CHO cells stably expressing hERG; higher = less effect of the substance
# 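Further: peak tail current of the secondary pulse compared with the same well before compound.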
# Chain of human ether-à-go-go-related gene (hERG) potassium channel (Q12809 whole entry, looked up): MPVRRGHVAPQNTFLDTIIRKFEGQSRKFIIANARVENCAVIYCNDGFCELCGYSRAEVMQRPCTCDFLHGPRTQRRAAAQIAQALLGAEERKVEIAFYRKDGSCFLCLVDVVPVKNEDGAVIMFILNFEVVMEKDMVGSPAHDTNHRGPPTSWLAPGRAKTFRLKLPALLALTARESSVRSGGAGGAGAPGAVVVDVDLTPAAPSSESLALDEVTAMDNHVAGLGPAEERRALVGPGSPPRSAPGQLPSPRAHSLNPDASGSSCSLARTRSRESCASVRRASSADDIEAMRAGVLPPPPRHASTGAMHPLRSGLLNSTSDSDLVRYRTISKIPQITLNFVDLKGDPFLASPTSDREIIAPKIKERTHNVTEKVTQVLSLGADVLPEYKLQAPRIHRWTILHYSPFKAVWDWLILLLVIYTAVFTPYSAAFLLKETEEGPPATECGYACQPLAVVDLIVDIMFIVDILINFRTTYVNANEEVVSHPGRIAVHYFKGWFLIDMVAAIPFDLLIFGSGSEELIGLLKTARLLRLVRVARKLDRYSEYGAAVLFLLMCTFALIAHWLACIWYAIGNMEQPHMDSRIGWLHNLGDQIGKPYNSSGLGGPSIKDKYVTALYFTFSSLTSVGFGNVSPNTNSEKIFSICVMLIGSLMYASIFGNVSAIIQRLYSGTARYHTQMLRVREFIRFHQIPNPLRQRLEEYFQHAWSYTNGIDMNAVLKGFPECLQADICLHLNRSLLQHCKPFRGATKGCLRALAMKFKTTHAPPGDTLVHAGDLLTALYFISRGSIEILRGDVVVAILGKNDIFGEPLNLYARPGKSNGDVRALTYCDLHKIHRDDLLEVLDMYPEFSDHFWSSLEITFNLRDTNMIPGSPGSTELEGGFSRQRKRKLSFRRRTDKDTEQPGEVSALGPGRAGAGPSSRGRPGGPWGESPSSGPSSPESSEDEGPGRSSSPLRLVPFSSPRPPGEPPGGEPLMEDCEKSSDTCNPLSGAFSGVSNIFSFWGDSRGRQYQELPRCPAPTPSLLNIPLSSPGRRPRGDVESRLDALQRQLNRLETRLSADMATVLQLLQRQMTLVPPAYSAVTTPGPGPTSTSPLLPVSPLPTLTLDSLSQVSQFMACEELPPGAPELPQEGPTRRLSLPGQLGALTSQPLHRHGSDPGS
row,SMILES,"hERG current change (%, negative = inhibition) at 10uM [%]"
1,COc1ccc(CN2CCC(n3nccc3NC(=O)C3CC3)CC2)c(Cl)c1OC,-39.2
2,CS(=O)(=O)N(Cc1ccc(C(=O)NN=C2CCCCCC2)cc1)c1ccccc1,-7.08
3,N#CC1=C(SCC(=O)Nc2cccc3cccnc23)NC(=O)C(C#N)C12CCCCC2 (centres unmarked),-20.7
4,O=C(CN1C(=O)NC2(CCCC2)C1=O)N1CCN(S(=O)(=O)c2ccccc2F)CC1,22.3
5,CN(C)S(=O)(=O)c1ccc(C(=O)OCc2ccc(C#N)cc2)cc1,-11.1
6,COC(=O)c1ccccc1NC(=O)C1CCCN(c2nnc(-n3cccc3)s2)C1 (centres unmarked),-53
7,COc1ccc(CCN(C)C(=O)c2cc(-c3ccccc3)nc3ccccc23)cc1OC,-4.79
8,CN(C)CCCNc1ccc(-c2n[nH]c(=O)c3ccccc23)cc1[N+](=O)[O-],1.1
9,Cc1cc(O)cc(=O)n1Cc1ccccc1,12
10,Cc1csc(NC(=O)c2ccc(COc3ccccc3)o2)n1,-17.7
11,COc1ccc(C)cc1NC(=S)N1CC(C)OC(C)C1 (centres unmarked),-11.5
12,O=S(=O)(c1ccccc1)c1nc(-c2ccco2)oc1NCc1cccnc1,-20.1
13,C=CCSc1nnc(-c2sc(-c3ccccc3)nc2C)n1C,-33.6
14,O=C(NC1CS(=O)(=O)CC1NCc1ccco1)c1ccccc1 (centres unmarked),2.09
15,COCC1CCCCN1C(=O)c1ccc(OC2CCN(Cc3ccccn3)CC2)cc1 (centres unmarked),1.34
16,COCCn1c(-c2ccccc2)nc(=S)c2c1CC(C)(C)OC2,-11.5
17,COc1ccc(/C=C/C(=O)OC(C)CN2CCCCC2)cc1.Cl (centres unmarked),-26.2
18,Cc1nc2ccccn2c1C(=O)N/N=C/c1ccc(CNC(=O)C(=O)Nc2ccccc2)o1,-50.3
19,Cc1ccccc1NC(=O)c1c(C)[nH]c(=S)c(C#N)c1-c1ccc(Cl)cc1,21.1
20,CCN(CC(=O)Nc1c(F)cccc1F)C(=O)CSc1ccc(F)cc1,-14.3

row,SMILES,"hERG current change (%, negative = inhibition) at 10uM [%]"
1,COc1ccc(-c2[nH]ncc2CN(C)Cc2cnccn2)c(OC)c1,14
2,COc1ccc(C2=NN(C(=O)CSc3nc(=O)n4cc(C)ccc4n3)C(c3ccc(C)cc3)C2)cc1 (centres unmarked),-16.2
3,CCCCN(C(=O)CSc1nnnn1C)C1CCS(=O)(=O)C1 (centres unmarked),-28.1
4,O=C1CCC(C(=O)N2CCCC2)CN1CCc1cccc(F)c1 (centres unmarked),4.37
5,CCCCn1c(SCC(=O)Nc2cc(C)on2)nnc1-c1ccco1,-23.3
6,O=C(CCc1nc2cccnc2n1Cc1ccccc1)NCCc1ccc(Cl)cc1,-78.6
7,CCOc1ccc(/C(O)=C2/C(=O)C(=O)N(CCN(CC)CC)C2c2cccs2)cc1 (centres unmarked),8.37
8,COc1cccc(-c2cn(C[C@H]3CC[C@@H]([C@@H]4CC[C@H](Cn5cc(-c6cccc(OC)c6)nn5)O4)O3)nn2)c1,-72.7
9,CN(C)CCCNc1ncnc2c1c(-c1ccccc1)cn2-c1ccccc1,-64.4
10,Cc1oc(-c2cccc(Cl)c2)nc1CN1CCC(C(=O)NCc2cccnc2)CC1,-60.9
11,COc1ccccc1CC(=O)N(CCC1=CCCCC1)c1c(N)n(Cc2ccccc2)c(=O)[nH]c1=O,-12
12,O=C(Nc1ccc(CN2CCOCC2)cc1)c1ccc(N2CCCC2)c([N+](=O)[O-])c1,-21.4
13,O=C(Nc1ccc(F)cc1F)c1cc2ncc(CCCl)cn2n1,-12.3
14,Cc1cc(C)c(S(=O)(=O)c2ccccc2C)c(OCCN(C)C)n1,-20.2
15,CCC(CC)c1nnc(NC(=O)CCc2ccc(OC)cc2)s1,13.1
16,COc1ccccc1NS(=O)(=O)c1ccc(N/N=C(\C)C(C)C)c([N+](=O)[O-])c1,9.29
17,Cc1nc(-c2ccccc2O)n(S(=O)(=O)N(C)C)n1,-4.34
18,CCOC(=O)N1CCN(c2c(N3CCN(c4ccc(OC)cc4)CC3)c(=O)c2=O)CC1,-46.6
19,CCNC(=O)/C(=C/c1ccc2c(c1)OCO2)NC(=O)c1ccc(Br)cc1,-58.3
20,CN1CCN(CC(O)COc2ccc(OCC(O)CN3CCN(C)CC3)cc2)CC1 (centres unmarked),-7.27

row,SMILES,"hERG current change (%, negative = inhibition) at 10uM [%]"
1,CC12CCC(C(=O)Nc3ccccc3Br)(C/C1=N\O)C2(C)C (centres unmarked),4.44
2,COc1ccc([N+](=O)[O-])cc1NC(=O)C(C)OC(=O)C1CC(=O)N(Cc2ccco2)C1 (centres unmarked),-57.4
3,COC(=O)[C@H](C)NC(=O)NCc1ccccc1,1.58
4,COc1ccc(OC)c(C2NC(=O)NC(C)=C2C(=O)Nc2ccc(C)cc2)c1 (centres unmarked),5.98
5,NC(=O)CN1CCN(c2ccccc2F)CC1,4.12
6,Cc1ccc(CNC(=O)COC(=O)Cn2nc(C)c([N+](=O)[O-])c2C)cc1,-16.3
7,CC(=O)c1c(C)nc(-c2ccc(Cl)cc2)nc1NC(=O)C(C)C,-9.25
8,CC(NC(=O)[C@H](NC(=O)[C@@H]1Cc2ccccc2CN1)c1ccccc1)c1ccccc1 (some centres unmarked),-32.9
9,Nc1c(Cl)cc(C(=O)c2c3ccc(C(F)(F)F)cc3[n+]([O-])n2CCC[NH3+])cc1Cl.[Cl-],-57.6
10,c1ccc(-c2cn(C[C@H]3CC[C@@H]([C@@H]4CC[C@H](Cn5cc(-c6ccccc6)nn5)O4)O3)nn2)cc1,-23.8
11,CC1CCN(CCCNC(=O)c2ccc(CS(=O)(=O)Cc3ccc(Cl)cc3)o2)CC1,-44
12,COc1ccc(CN2C(=O)NC3(CCCc4ccccc43)C2=O)cc1F (centres unmarked),-14.4
13,CCN(c1ccccc1)S(=O)(=O)c1ccc(Cl)c(NC(=O)CN2CCN(C)CC2)c1,-59.2
14,COc1ccccc1NC(=S)N(CCCN1CCOCC1)Cc1cccs1,-35.6
15,O=C(c1cccc([N+](=O)[O-])c1)c1ccc2c(c1)C(=O)NC2=O,-11.5
16,Cc1cccc(C(=O)NC(=S)NNC(=O)Cc2ccccc2)c1,3.66
17,Nc1c(C(=O)NC2CCCC2)c2nc3ccccc3nc2n1CC1CCCO1 (centres unmarked),-4.67
18,CCOc1ccc(C(=O)Nc2ccccc2N2CCCC2)cc1,-22.8
19,O=C(NC1CCS(=O)(=O)C1)/C(=C\c1ccc(F)cc1)NC(=O)c1ccccc1 (centres unmarked),-34.7
